Bioassay records (PubChem)
Rows were chosen to be rich in hits. Some 1% of all compounds tested hit in one or more screens of this group.
gsp antag – antagonists of gsp mutant (McCune-Albright syndrome). actives 0.4% (n = 340,000). Potency, µM (series often up to 76.9 µM), usual class: inhibitors. gsp-mutant cells, cAMP HTRF, 30 min; calls by dose curve; cell line not stated here;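 further: intracellular cAMP measured with PDE inhibitor Ro 20-1724 present during compound exposure; nearly all actives have a fitted effect of over 65% in size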
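G418-selected cells were plated in DMEM/10% FBS for 16-24 h at 37C, then treated with compounds plus the PDE inhibitor […] (300 uM solution added) for 30 min at 37C. Intracellular cAMP was measured by HTRF after 30 min lysis at room temperature.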
TSHR antagonist – antagonists of human thyroid stimulating hormone receptor; P16473; TSHR-expressing cells, TSH-stimulated cAMP HTRF, 2 h; active compounds read low; activity change, negative = inhibition, % at 11.5 µM; actives 0.2% (n = 330,000); AID 504810;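 active means activity change below a set negative limit, meaning inhibition stronger than a set level, cut at about -70% in these data; inconclusive means activity change between two set negative limits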
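Cell-based HTRF cAMP assay; TSHR cells + compound, TSH EC80 (4nM final), 2 h, 37 deg C. Lysis with anti-cAMP cryptate and cAMP-d2, 30 min RT, read 665/620 nm.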
RXFP1 agonist – agonists of human relaxin receptor RXFP1; Q9HBX9; HEK293T-RXFP1 cAMP TR-FRET, 30 min; response scale: percent of porcine relaxin response, buffer zero; AID 2676; Potency, µM (series often up to 57.5 µM), actives largely listed as activators; actives 0.3% (n = 370,000); active means well fitted activation curve with a large enough effect; inconclusive means small, poorly fitted or top-dose-only effect; further: nearly all actives have a fitted effect of over 60% in size
Target sequence (Q9HBX9 whole entry, looked up): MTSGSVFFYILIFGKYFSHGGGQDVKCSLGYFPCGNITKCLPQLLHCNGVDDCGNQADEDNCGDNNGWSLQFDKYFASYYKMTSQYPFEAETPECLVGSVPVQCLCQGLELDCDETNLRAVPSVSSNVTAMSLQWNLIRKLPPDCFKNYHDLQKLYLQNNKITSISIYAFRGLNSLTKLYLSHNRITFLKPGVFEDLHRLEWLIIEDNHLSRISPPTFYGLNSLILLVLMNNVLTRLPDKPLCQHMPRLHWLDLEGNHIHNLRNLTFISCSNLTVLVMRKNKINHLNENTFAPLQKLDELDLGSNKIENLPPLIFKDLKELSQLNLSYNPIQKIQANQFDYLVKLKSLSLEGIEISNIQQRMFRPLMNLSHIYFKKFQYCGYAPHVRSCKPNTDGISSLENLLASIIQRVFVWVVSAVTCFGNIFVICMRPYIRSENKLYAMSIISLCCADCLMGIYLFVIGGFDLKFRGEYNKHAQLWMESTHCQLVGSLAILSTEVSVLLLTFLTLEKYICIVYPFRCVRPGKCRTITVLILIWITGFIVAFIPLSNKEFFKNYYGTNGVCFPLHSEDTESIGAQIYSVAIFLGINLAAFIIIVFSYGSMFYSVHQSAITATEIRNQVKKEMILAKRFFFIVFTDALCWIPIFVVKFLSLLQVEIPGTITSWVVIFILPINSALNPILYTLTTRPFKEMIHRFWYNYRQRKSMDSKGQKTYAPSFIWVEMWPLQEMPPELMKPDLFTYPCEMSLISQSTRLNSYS
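HEK293 cells stably expressing RXFP1, treated 30 min at 37C with compounds plus PDE4 inhibitor Ro 20174; cAMP measured by HTRF TR-FRET. Normalized to buffer and 29 nM porcine relaxin; EC50 by Hill fit.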
RXFP1 antagonist – antagonists of human relaxin receptor RXFP1. activity change, negative = inhibition, % at 57.5 µM. HEK293-RXFP1, relaxin-stimulated cAMP HTRF, 30 min; active compounds read low. actives 0.59% (n = 350,000). AID 1259400. Q9HBX9;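 active means activity change of -60% or lower, but not beyond a set lower limit; inconclusive means change between -60% and -40%, or beyond the set limit; inactive means change above -40%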
gsp ag – activates gsp, the McCune-Albright syndrome mutation | Potency, µM (doses to about 76.9 µM), actives largely listed as activators | actives 0.13% (n = 340,000) | gsp mutant cells, cAMP HTRF, 30 min; active means well fitted activation curve with a large enough effect; inconclusive means small, poorly fitted or top-dose-only effect, or another doubt; inactive means no such curve, though single readings can be large or run the other way; cell line not stated here;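 further: phosphodiesterase inhibitor Ro 20-1724 added with compounds to block cAMP breakdown; nearly all actives have a fitted effect of over 60% in size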
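Cells in DMEM/10% FBS with G418 were pretreated with compounds in DMSO plus […] (300 uM stock) for 30 min at 37C. cAMP was measured by HTRF (cAMP-d2 plus anti-cAMP antibody-K) after 30 min at room temperature.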
Numbers stand for hits; – = inactive; ? = inconclusive; · = no result given; [ ] = remark or other dose.

SMILES	gsp antag	TSHR antagonist	RXFP1 agonist	RXFP1 antagonist	gsp ag
Cc1ccc(Oc2cc(NC(=O)CCCn3nc([N+](=O)[O-])cc3C)cc([N+](=O)[O-])c2)cc1	–	-70.5	–	·	–
COc1cc2cc(CN(CCCN3CCOCC3)Cc3nnnn3Cc3ccccc3)c(=O)[nH]c2cc1OC	8.9µM	–	–	–	–[15.4 µM]
CC(C)c1ccc(NC(=O)C(Cc2ccccc2)n2cccc2)cc1 (stereo not drawn)	·	·	–	-71	·
CCC(C)[C@@H](NC(=O)OC(C)(C)C)c1nnc(S(=O)(=O)Cc2cccc(C)c2)o1 (stereo partly drawn)	–	-72	–	?	–
Oc1c(Cl)cc(Cl)cc1Sc1cc(Cl)cc(Cl)c1O	·	-92	–	?	·
COc1cc(/C=C(\CCC(=O)O)c2nc3ccccc3s2)ccc1OCC(=O)Nc1c(Cl)cccc1Cl	28µM	·	·	–	–
Cn1c(-c2ccc([N+](=O)[O-])cc2)nc2ccccc21	–	–	?	–	2.2µM
CCCn1ccc2c(OCC(=O)Nc3ccccc3C(=O)OCC)cccc2c1=O	·	·	–	·	·
CN1CCCN(c2ncnc3scc(-c4ccc(F)cc4)c23)CC1	–	–	–	–	–
COc1cc(NS(=O)(=O)c2ccc(C)cc2C)cc(OC)c1OC	35µM	-87	–	–	?
COc1ccc(CNC(=O)c2ccc(-c3nc(CSc4ccc(C)cc4)c(C)o3)cc2)cc1OC	·	·	–	·	·
N#C/C(=C\c1ccccc1)C(=O)NCc1ccc(F)cc1	–	–	–	-65	–
COc1ccc(F)cc1S(=O)(=O)NCCc1sc2nc(-c3ccc(F)cc3)nn2c1C	·	·	–	–	·
O=C(CN(c1cc(C(F)(F)F)ccc1Cl)S(=O)(=O)c1ccccc1)NCCc1ccccc1	·	·	–	·	·
CC(C)(C)OC(=O)CNC(=O)c1[nH]cnc1C(=O)NCCCCCNC(=O)OC(C)(C)C	35µM	–	–	·	–
Cc1ccc(NC(=O)c2cc3ccccc3oc2=N)cc1	–	–	–	–	–
CC(=O)c1ccc(NC(=O)CN2CCN(S(=O)(=O)c3ccc4c(c3)OCCO4)CC2)cc1	·	·	·	–	–
OCCNC(=S)NCCc1ccccc1	–	–	–	–	–
CCOC(=O)c1cnc(-n2nc(C)cc2C)nc1Nc1ccc(O)cc1	11µM	–	–	–	–
COc1cc(C(=O)OC(COCCC(C)C)CN2CCOCC2)cc(OC)c1OC (stereo not drawn)	·	·	·	–	·
Cc1ccc2c(CNCCc3ccccc3)c(C(=O)O)n(Cc3ccccc3C)c2c1	·	·	–	–	·
CCC(=O)NC(c1ccc([N+](=O)[O-])cc1)c1c(O)ccc2ccccc12 (stereo not drawn)	?	–	–	–	–
Cc1cc(C)nc(SCc2cc(=O)c(OC(=O)c3ccc(S(=O)(=O)N(C)C)cc3)co2)n1	–	–	–	·	–
Cc1cc(C)c2sc(N(CCCN(C)C)C(=O)c3ccc(S(=O)(=O)N(C)C4CCCCC4)cc3)nc2c1	–	–	–	-84	–[15.4 µM]
NC(=O)C1CCN(c2nc(-c3cccc4sc5ccccc5c34)cs2)CC1	·	–	·	·	·
SMILES	gsp antag	TSHR antagonist	RXFP1 agonist	RXFP1 antagonist	gsp ag
CCN(CC)CCN(C(=O)c1ccc([N+](=O)[O-])cc1)c1nc2c(OC)cccc2s1	–	–	–	–	13µM
CCc1cccc(NC(=O)CCc2nc3cccnc3n2Cc2ccc(OC)cc2)c1	·	·	–	–	·
CCc1ccccc1NC(=O)CCCN1C(=O)CCn2nc(-c3cn(C)c4ccccc34)cc21	·	·	–	–	·
O=C(NCCc1ccc(Cl)cc1)c1ccc(Cn2c(=O)c3cccn3c3cccnc32)cc1	·	·	?	–	·
COc1ccccc1CNC(=O)CCC1N=C2c3ccccc3N=C(SCC(=O)NCCc3ccc(OC)c(OC)c3)N2C1=O (stereo not drawn)	·	·	–	–	·
Cc1ccc(OC(F)F)c(NC(=O)Nc2cccc(C(F)(F)F)c2)c1	35µM	–	–	–	–
CCc1ccc(CN(Cc2ccco2)C(=O)COc2ccccc2Cl)cc1	·	·	–	-61.4	·
Cc1cc2nc(N(Cc3cccnc3)C(=O)c3ccc(Cl)s3)sc2cc1C	·	·	–	–	·
Cc1cccc(NC(=O)C2CCN(S(=O)(=O)c3c(C)nn(C)c3C)CC2)n1	–	–	–	·	?
COC(=O)c1ccccc1NC(=O)C1=C(C)C(=O)OC12CCCCCC2	·	·	–	–	·
CCCCCC/C(C)=C1/SC(=S)NC1=O	–	-85	–	–	–
COc1ccccc1Nc1c2c(nc3ccc(NC(=O)c4cccc(OC)c4OC)cc13)CCCC2	·	·	–	–	·
Cc1ccc(S(=O)(=O)c2cc3c(=O)n4ccccc4nc3n(C3CCCC3)c2=N)cc1	–	–	–	-84	–
O=C(CN1C(=O)CCC1=O)Nc1nc(-c2ccc(Oc3ccccc3)cc2)cs1	–	–	–	-69.6	–
O=C(C=Cc1ccccc1O)c1ccccc1O	–	·	·	-66	–
CC(C)(C)OC(=O)N1CCC(c2c(C(=O)NCc3ccccc3)cnn2-c2ccc(F)cc2)CC1	·	·	–	–	·
Fc1ccc(C(c2ccc(F)cc2)N2CCNCC2)cc1	·	·	·	–	·
Cn1nc(C(F)(F)F)c(-c2cccc(C(F)(F)F)c2)c1NC(=O)CSCC(=O)O	–	-74.4	–	–	?
CC1(C)NC(=O)N(CC(=O)OCC(=O)c2ccc(Br)s2)C1=O	–	–	·	–	10µM
O=C1c2cccc3c([N+](=O)[O-])ccc(c23)C(=O)N1c1ccc(Cl)cn1	–	-89	–	–	?
O=S(=O)(NCCC1=CCCCC1)c1ccc(Br)cc1	–	–	–	-70	–
COC(c1ccccc1)(c1ccccc1)[C@H](Oc1nc(C)cc(C)n1)C(=O)O	·	·	·	–	·
Cc1ccc(-n2nnnc2-c2cnc(N3CCCC3)nc2C(F)(F)F)cc1	–	–	–	–	–
CC(=O)Oc1ccc2nc(/C=C/c3ccccc3)oc(=O)c2c1	–	-78.3	–	–	–
O=C(CN1C(=O)c2cccc3cccc1c23)Nc1ccccc1Br	·	·	–	·	·
Cc1ccc2nc(Cl)c(/C=N/NC(=O)[C@H]3C[C@@H]3c3ccccc3)cc2c1	–	–	–	–	–[15.4 µM]
